This note sets out measurements from PubChem BioAssay AID488890 (Southern Research Specialized Biocontainment Screening …, 2010).

Hit rate of the full screen: of about 320,000 compounds, about 1,300 (0.41%) were called active. About 3% were inconclusive and are not listed. The rule behind the calls is not given here. A selection follows. Measured potencies and affinities stand elsewhere.

A short description of the assay: growth inhibition of non-replicating M. tuberculosis (AID 488890).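 Note: plate controls were DMSO cells for no effect and high antibiotic wells for full effect.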 The following applies: Mycobacterium tuberculosis non-replicating, at 25 µM, stronger effect = higher value.
For the molecule `Cc1ccc(C)c(OCCCNCc2ccccc2)c1`, the inhibition (in general, the change of the read-out against control, counted positive when it falls) was determined as 32.5%.

`Brc1ccccc1OCCNCc1ccccc1`: the inhibition was found to be 32.1%. Consider `O=C(Nc1ccc2c(c1)OCO2)c1cccs1`, for which the inhibition turned out to be 21.2%.

Take `CCc1sc(C(=O)Nc2ccc3c(c2)OCO3)cc1C`: the inhibition came to 61.2%. For `O=C(N/N=C/c1c(Nc2cccc(C(F)(F)F)c2)nc2ccccn2c1=O)c1ccccc1[N+](=O)[O-]`, the inhibition was -6.01%. Take `CN(C)c1ccccc1C(=O)c1ccccc1N(C)C`: the inhibition came to 9.64%.

For the molecule `O=[N+]([O-])c1ccccc1Oc1cnc2ccccc2n1`, the inhibition worked out at 46.2%.

Regarding `Oc1ccccc1C1CC(c2cccs2)=NC(c2ccc(Cl)cc2)N1` (stereo unspecified), the inhibition is 73.4%.

Regarding `Oc1ccc(Cl)cc1C1=NNC(c2cc(Br)cc3c2OCOC3)C1` (stereo unspecified), the inhibition worked out at 61.3%.

`COC(=O)C1=C(C(=O)OC)[C@@H]2N(Cc3ccccc3)c3ccccc3[C@@]23C[C@@H](C(=O)OC)N(C(=O)c2cccs2)C3=N1`: the inhibition came out at 21.8%.

For `CC1CCc2c(C(=O)NCCCN3CCOCC3)csc2C1` (stereo unspecified), the inhibition was -0.86%.

For `COc1cc(NS(=O)(=O)c2csc(C(N)=O)c2)cc(OC)c1`, the inhibition came out at 2.46%. For `COc1ccc(C)c2sc(N(CCN(C)C)C(=O)c3ccc4ccccc4c3)nc12` the value was 28.4%; for `Cc1ccc(NC(=O)COc2ccc3oc4c(c3c2)CCCC4)nc1`, 57.5%; for `Cc1cccnc1NC(=O)COc1ccc2c(c1)CCC2`, 70.6%.

As to `CCOc1ccc(NC(=O)COc2ccc3c(c2)CCC3)cc1OC`, the inhibition was determined as 66.5%. For `Cc1ccc(CNC(=O)COc2ccc3c(c2)CCC3)cc1` the value was 55.2%; for `Cc1cc(NC(=O)COC(=O)COc2ccc3c(c2)CCC3)no1`, 10.3%.

`CC(=O)Nc1ccc(NC(=O)COc2ccc3c(c2)CCC3)cc1`: the inhibition was 79.7%. Regarding `CC(C)C[C@@H](CSc1ccccc1)N1CCN(CCc2ccccc2)CCC1=O`, the inhibition is 31%. Turning to `Fc1cccc(Cl)c1/C=C/c1cnc2ccccc2n1`, the inhibition stood at 13.9%. As to `COc1ccc(-c2noc(CN(C)CCC3CCCCO3)n2)cc1` (stereo unspecified), the inhibition is 17.2%. Regarding `COc1ccc(N2C(=O)CSC2c2cccc(F)c2)cc1` (stereo unspecified), the inhibition stood at 1.65%.

`COC(=O)C1=CN(c2ccc(OC)cc2)C=C(C(=O)OC)C1c1cccc(F)c1`: the inhibition worked out at 26.1%.

Take `COc1ccccc1N(CC(=O)NCC1CCCO1)C(=O)CCC(=O)Nc1nccs1` (stereo unspecified): the inhibition came out at 1.91%. With `Cc1nc2ccccc2c(=O)n1-c1cc(F)ccc1F` the figure was 10.4%. `Nc1ccccc1C#Cc1ccccc1`: the inhibition came out at 44.7%. Consider `Nc1ccccc1C(=O)c1ccccc1`, for which the inhibition is -8.33%. Take `COc1ccc(C(=O)Cn2c(NCCO)nc3ccccc32)cc1`: the inhibition is -8.13%. For `CCCCNC(=O)CCn1nc(-c2ccc(C)cc2)c2ccccc2c1=O` the value was 1.93%; for `Cc1cc(C(=O)N/N=C/c2ccc3ccccc3c2)n[nH]1`, -9.05%. As to `CCOC(=O)Cn1ccc(NC(=O)c2ccc3c(c2)OCO3)n1`, the inhibition was -2.16%.

Turning to `Cc1cccc(Cn2ccc(NC(=O)c3cccnc3)n2)c1`, the inhibition came out at 31.2%. Turning to `CC1CCCC(C)N1C(=O)COC(=O)c1c[nH]c2ccccc12` (stereo unspecified), the inhibition came out at 15.5%.

Turning to `O=C(NCCO)c1cc2cc(Cl)cc(Cl)c2oc1=O`, the inhibition came out at 18%. As to `COCCNC(=O)c1cc2cc(Br)cc(OC)c2oc1=O`, the inhibition was found to be 56%. For `COc1ccccc1/C=C/C(=O)OCCN1C(=O)c2ccccc2C1=O`, the inhibition stood at 2.64%. For `NC(=O)C1CCN(C(=O)NC2CC(=O)N(c3ccc4c(c3)OCCO4)C2)CC1` (stereo unspecified) the value was -13.4%; for `CC(NC(=O)c1ccco1)C(=O)OCC(=O)c1ccc(Cl)s1` (stereo unspecified), 13.9%; for `C/C(=N\NC(=O)c1ccc(C(=O)N/N=C(\C)c2ccco2)o1)c1ccco1`, 19.3%.

Take `CCC/C(=N/NC(=O)c1csc(C)c1C)c1ccc(Cl)s1`: the inhibition was determined as 0.55%. Consider `C/C(=N\NC(=O)c1ccco1)c1ccc(C(=O)O)s1`, for which the inhibition is -5.86%. Consider `O=C(COC(=O)c1ccc(Cl)nc1)NNC(=O)c1ccc(Br)cc1`, for which the inhibition worked out at 6.9%.

In the case of `Cc1ccc(CS(=O)(=O)c2ccc(C(=O)N3CCN(c4ccccn4)CC3)cc2[N+](=O)[O-])cc1`, the inhibition was -16.8%. On to `CC(OC(=O)c1cccs1)C(=O)NC1CCCCC1C` (stereo unspecified), for which the inhibition was -13.9%.

In the case of `Cc1ccc(C(=O)OC(C)C(=O)NC2CCCCC2C)s1` (stereo unspecified), the inhibition is -2.95%.

For `COc1ccc(C(CNC(=O)C(Cc2ccccc2)NC(N)=O)N(C)C)cc1` (stereo unspecified), the inhibition was found to be 3.12%. On to `CCNC(=S)NNC(=O)c1ccncc1`, for which the inhibition was determined as 65.4%.

Consider `CC(C)(C)C(=O)NC(=S)NNC(=O)c1ccncc1`, for which the inhibition stood at 71.7%. Turning to `N/C(Cn1cncn1)=N\NC(=O)C(=O)Nc1ccccc1`, the inhibition is 18%. Turning to `Nc1ccc(Br)cc1Br`, the inhibition is -19.9%. In the case of `Nc1ccc(Oc2ccc(Br)cc2)cc1`, the inhibition was 60.5%.

For the molecule `OCc1nc2ccccc2n1/N=C/c1cccs1`, the inhibition was -12%. Turning to `O=[N+]([O-])c1ccc(O)c(/C=N/n2c(CO)nc3ccccc32)c1`, the inhibition is -11.8%. With `Cc1ccc(/C=N/n2c(C)nc3ccccc3c2=O)s1`, the inhibition was determined as 18.6%.

For `Cc1cc2ncn(/N=C/c3cccnc3)c2cc1C`, the inhibition stood at 55%. As to `Cc1cc2ncn(/N=C/c3ccc4c(c3)OCO4)c2cc1C`, the inhibition amounted to 64.7%. For `Nc1nc2ccccc2n1/N=C/c1ccc([N+](=O)[O-])s1`, the inhibition amounted to 74.1%. Turning to `COc1ccc(C(=O)Nc2ccccc2)cc1S(=O)(=O)NCc1ccco1`, the inhibition is -9.46%.

As for `Cc1ccc(S(=O)(=O)N2CCCC(C(=O)NNCC(=O)Nc3cc(F)ccc3F)C2)cc1` (stereo unspecified), the inhibition is 11.7%.

Turning to `O=C(Nc1nnc(SCc2ccccc2F)s1)C1=COCCO1`, the inhibition was found to be 45.5%.

Regarding `CNC(=O)COC(=O)c1ccc([N+](=O)[O-])cc1Cl`, the inhibition turned out to be 11.7%. On to `CCc1cc2ccc(C)cc2nc1SCC(=O)c1ccc(NC(C)=O)cc1`, for which the inhibition came to 12%.

Take `CC(C)Oc1ccc(NC(=O)CCC(=O)O)cc1`: the inhibition is -9.1%. Turning to `Cc1ccc(NCC(=O)c2ccc(C)cc2)cc1`, the inhibition turned out to be 72.5%. For `CC(C)Oc1ccc(NC(N)=O)cc1` the value was -4.08%; for `Cc1ccc(C(=O)CNc2ccc(Cl)cc2)cc1`, 74.1%; for `Cc1ccc(-c2nnn(CC(=O)N(c3ccccc3)C(C(=O)NCC3CCCO3)c3cccs3)n2)o1` (stereo unspecified), -3.42%. As for `O=C(O)C1C2C=CC(C2)C1C(=O)Nc1nccs1` (stereo unspecified), the inhibition is -3.04%. With `COc1ccc2c(=O)c(-c3ccccc3C)c(C)oc2c1` the figure was 50.8%. `Cc1ccc(N2C(=O)C3C4C=CC(CNC(=S)Nc5ccc(F)cc5)(O4)C3C2=O)cc1` (stereo unspecified): the inhibition came to 54.3%. With `COc1ccc(Cl)cc1S(=O)(=O)n1c([N+](=O)[O-])cnc1C` the figure was -6.01%; with `Cc1ccc(OCC(=O)NC(=S)Nc2cccc(C)n2)cc1`, 7.91%. Turning to `Cc1ccc(NC(=O)Cc2ccc(Cl)cc2)nc1`, the inhibition turned out to be 27.8%. `COc1ccc(OCC(=O)Nc2cccc(NC(=O)COc3ccc(OC)cc3)n2)cc1`: the inhibition is -11.7%. On to `O=C(Cc1ccc(Cl)cc1)Nc1ccc(Cl)cn1`, for which the inhibition was 78.1%.

Take `O=C(Cc1ccc([N+](=O)[O-])cc1)Nc1ccc(Br)cn1`: the inhibition is -0.37%. For `O=C(COC(=O)COc1ccccc1)Nc1ccc(Cl)cn1` the value was 22.1%; for `Cc1ccc(OCC(=O)Nc2ccc([N+](=O)[O-])cn2)cc1C`, -14.3%. In the case of `O=C(COC(=O)CCOc1ccccc1)Nc1ccc(Cl)cn1`, the inhibition came out at 79.6%. On to `COc1ccc(-c2nnc(NC(=O)c3cc(C)on3)s2)cc1`, for which the inhibition amounted to 71.9%.

Consider `O=C(OCc1cc(Cl)cc2c1OCOC2)c1cccnc1Cl`, for which the inhibition is 14.6%. With `CC(C)CCNc1nc(N)c([N+](=O)[O-])c(NCCO)n1` the figure was -5.48%; with `CCOc1cc(C2C(C(=O)c3ccco3)=C(O)C(=O)N2CCc2ccccc2)ccc1O` (stereo unspecified), 29.2%; with `COc1ccc(C2=NOC(Cn3nc(-c4ccccc4)cc3C(=O)NCc3cccc(Br)c3)C2)cc1` (stereo unspecified), -12.8%. As to `Cn1c(N2CCCCC2)cc(=O)n(C)c1=O`, the inhibition is -10.1%. Regarding `CCOC(=O)C1CCCN(C2CC(=O)N(c3ccccc3)C2=O)C1` (stereo unspecified), the inhibition is 30.8%. Turning to `COC(=O)[C@@H]1C[C@@H]2CC[C@@H](O)C[C@@H]2N1Cc1ccccc1OS(=O)(=O)c1ccc(C)cc1`, the inhibition came out at 26.6%. Regarding `Cc1cccc(-c2noc(CCCC(=O)NCC3CCCO3)n2)c1` (stereo unspecified), the inhibition is 16.8%.

`O=C(c1cccc(S(=O)(=O)NCc2ccccc2)c1)N1CCN(c2ccccc2)CC1`: the inhibition came out at 17.1%.

In the case of `Cc1ccn2c(=O)nc(SCC(=O)Nc3ccc4c(c3)OCO4)nc2c1`, the inhibition was 25.1%.

Consider `O=C(COc1ccc(Cl)cc1Cl)Nc1ccc(Cl)cn1`, for which the inhibition came to 61%. With `Cc1ccc(C(=O)OCC(=O)Nc2ccc(Cl)cn2)s1`, the inhibition was 35.7%. For `O=C(COC(=O)c1ccc([N+](=O)[O-])cc1)Nc1ccc(Cl)cn1` the value was 34.3%; for `O=C(COc1ccccc1Cl)Nc1ccc(Cl)cn1`, 29.8%. With `c1ccc(-c2nnc(OCC3CCCO3)c3ccccc23)cc1` (stereo unspecified), the inhibition amounted to 4.74%. With `CCOc1ccc(C(=O)N/N=C/c2ccc(SC)cc2)cc1` the figure was 7.39%; with `COc1ccc(Br)cc1S(=O)(=O)N1CCN=C1c1ccccc1`, 9.49%.

As for `CCOC(=O)c1c[nH]c2c(C)ccc(Cl)c2c1=O`, the inhibition worked out at 5.99%. For `Cc1cccc(N=N/C(=C\O)C(=O)c2cccs2)c1`, the inhibition came to 23.2%. With `O=C(/C(=C/O)N=Nc1ccccc1)c1cccs1`, the inhibition amounted to 29.9%. Regarding `CC1CCN(C(=O)CCCNC(=O)Cn2cnc3sc4c(c3c2=O)CCCC4)CC1`, the inhibition was -3.59%. Turning to `Cc1onc(-c2c(F)cccc2Cl)c1C(=O)NCCc1ccncc1`, the inhibition was -2.23%.

Consider `O=C(NCc1cccc2[nH]ccc12)C1CCC(=O)N(CCc2ccc(Cl)cc2)C1` (stereo unspecified), for which the inhibition was 14.7%. Consider `CN1C[C@@H]2C[C@@H](C3=Cc4cc(Cl)ccc4OC3)N3CCC[C@@]23C1=O`, for which the inhibition amounted to 8.63%.

Consider `CN(CC(=O)Nc1ccccc1N1CCOCC1)CC(=O)Nc1ccc(F)c(F)c1F`, for which the inhibition worked out at 7.73%. For the molecule `CCCC(=O)NC(Nc1ccc(S(=O)(=O)Nc2cc(C)on2)cc1)(C(F)(F)F)C(F)(F)F`, the inhibition turned out to be 69.8%. `O=C(N/N=C/c1ccc2c(c1)OCO2)C1COc2ccccc2O1` (stereo unspecified): the inhibition worked out at 69.6%.

As to `C/C(=N/NC(=O)c1ccccc1)C(=O)O`, the inhibition was determined as 21.7%. In the case of `CC(/C=C/c1ccccc1)=N/NC(=O)CNC(=O)c1ccc2c(c1)OCO2`, the inhibition is -0.44%.

As for `CC(/C=C/c1ccccc1F)=N\NC(=O)C(C)C`, the inhibition was 13.2%. Consider `CC(/C=C/C=C/c1ccccc1)=N/NC(=O)c1ccc2c(c1)OCCO2`, for which the inhibition stood at 11.1%. In the case of `CC(/C=C/c1ccc2c(c1)OCO2)=N\NC(=O)C(O)c1ccccc1` (stereo unspecified), the inhibition is -1.85%. For `O=C(COc1cc(F)ccc1[N+](=O)[O-])Nc1cccc(S(=O)(=O)NC2=NCCC2)c1`, the inhibition was -15.8%. For `C=CCSc1nccc(=O)[nH]1`, the inhibition worked out at 17.7%.

As for `COc1ccc(CCNC(=O)NC(C(F)(F)F)C(F)(F)F)cc1OC`, the inhibition is -0.6%.
